Measured values reported in PubChem BioAssay AID686978 (National Center for Advancing Translational Sciences (NCATS), 2013).
Among all 420,000 compounds or so, about 64,000 (15%) were called active. Inconclusive results (about 27%) are left out. The call rests on the fitted dose curve; in most records, active means well fitted inhibition curve with a large enough effect; inconclusive means small, poorly fitted or top-dose-only effect; inactive means flat fitted curve, though single readings scatter. Not all results are given here. Entries that show only a call come without a potency.

Assay: qHTS for Inhibitors of human tyrosyl-DNA phosphodiesterase 1 (TDP1): qHTS in cells in absence of CPT; further: nearly all actives have a fitted effect of over 55% in size
Conditions: DT40 Tdp1-/- hTDP1 cells, no CPT, ATP luminescence, 48 h; activity change, negative = growth inhibition: at 46.2 µM (top of the series)
Outline: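 DT40 Tdp1-/-;hTDP1 cells, no CPT (DMSO vehicle only), 400 cells/well; compounds pin-transferred; ≥48 hr, 37 °C; CellTiter-Glo 30 min RT dark, luminescence read.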
Potency means the concentration at half of the fitted maximal effect.

Row | SMILES | Potency
1 | O=C(NCCc1cccc(F)c1)C1CCCN(c2nc3ccccc3s2)C1 (stereo not given) | 23.1 µM (active)
2 | CCCCOc1ccc(Cn2c(=O)oc3ccc(C)cc32)cc1OC | 14.6 µM (active)
3 | CCc1ccc(C(=O)N2CCN(S(=O)(=O)c3sc(C(=O)O)c(C)c3C(=O)O)CC2)cc1 | inactive
4 | COc1ccc(C(=O)NC2CCCc3c2cnn3-c2cccc(C)c2C)c(OC)n1 (stereo not given) | 8.2 µM (active)
5 | COc1ccc(N(CC(=O)N2CCCCCC2)S(=O)(=O)c2ccccc2)cc1 | inactive
6 | COc1ccc(NS(=O)(=O)c2cc(NC(=O)C3CCCCC3)ccc2N2CCOCC2)cc1 | 13 µM (active)
7 | O=C(N1CCOCC1)N(Cc1ccccc1)c1ccccn1 | inactive
8 | O=C(Nc1ccc(S(=O)(=O)Nc2ncccn2)cc1)C12CC3CC(CC(C3)C1)C2 | inactive
9 | Cc1cc(C)nc(NC(=O)C(C)N2C(=O)c3ccccc3C2=O)n1 (stereo not given) | inactive
10 | O=C(O)c1[nH]c2ccccc2c1C(c1cccc(O)c1)c1c(C(=O)O)[nH]c2ccccc12 | inactive
11 | COc1cccc(NC(C)=[N+](C)CCNS(=O)(=O)c2ccc(Cl)cc2)c1 | inactive
12 | CCOC(=O)C1CCCN(C(=O)c2cncc(Br)c2)C1 (stereo not given) | inactive
13 | O=C(O)C(c1cccs1)C1(O)CCCCC1 (stereo not given) | inactive
14 | Nc1scc[n+]1Cc1cccc2cccnc12 | inactive
15 | Cc1[nH]c2ccccc2c1C(=O)COC(=O)C(C)C | inactive
16 | CN(CC(=O)NNC(=O)CNC(=O)c1ccccc1Cl)S(=O)(=O)c1ccc(Cl)cc1 | inactive
17 | COc1ccc(N2CCN(C(=O)c3c(C)oc4nc(C)nc(N5CCCC5)c34)CC2)cc1 | inactive
18 | O=C(CCCCCn1c(=O)[nH]c2ccccc2c1=O)NCCc1c[nH]c2ccccc12 | inactive
19 | Cc1ccc(C)c(OCCC(=O)OCC(=O)N2CCN(c3ccccc3)CC2)c1 | inactive
20 | c1csc(-c2nnc(COc3ncnc4sccc34)o2)c1 | inactive
21 | COc1ccc(NC(=O)C(Br)C(C)C)cc1 (stereo not given) | inactive
22 | C[C@H](O)[C@@H]1C(=O)N2CCc3ccc(N4CCOCC4)cc3[C@@H]2C[C@@H]1N(C)C(=O)C(C)(C)C | inactive
23 | O=C(NCc1cccs1)C(=O)NCC1OCCCN1S(=O)(=O)c1ccc(F)cc1 (stereo not given) | inactive
24 | Cc1ccc(C)c(S(=O)(=O)c2nnn3c2nc(N2CCOCC2)c2sccc23)c1 | 23.1 µM (active)
25 | COc1ccc2ccn(C)c2c1 | inactive
26 | CN(C)c1nnnn1-c1ccc(Cl)cc1 | inactive
27 | CSc1ccc(CCNC(=O)c2cnn(-c3ccccc3)c2-n2cccc2)cc1 | 14.6 µM (active)
28 | CCC(=O)c1cc2c(cc1NC(=O)c1cccs1)OCCO2 | inactive
29 | O=C(OCC1OC(Oc2ccc(O)cc2)C(O)C(O)C1O)c1ccccc1 (stereo not given) | inactive
30 | CCOC(=O)c1ccc(NC(=O)CCn2c(=O)oc3ccccc32)cc1 | inactive
